Assay results as given in PubChem BioAssay AID687014 (The Scripps Research Institute Molecular Screening Center, 2013).
The whole screen tested about 370,000 compounds, of which about 6,800 (1.8%) were called active. Shown is part of a subset that was picked to be rich in actives. Unmarked numbers belong to inactive results.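 How the source made its calls: active means activation above a cutoff set at the mean of all screened compounds plus 3 SD (cut at about 10% in these data); inactive means the rest.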

test system: Nuclear hormone receptor DAF-12 (Heterodera glycines), GAL4 fusion; experiment: hgDAF-12 GAL4 fusion reporter activation – cell-based, luminescence, HEK293, UAS-luciferase, primary screen (AID 687014); details: HEK293 GAL4-hgDAF12 UAS-luciferase reporter, agonist luminescence; at 6.8 µM; hits give high values; normalized to butyrate control;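 further: 0% = DMSO wells and 100% = sodium butyrate wells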

Compound	activation
Cc1ccc(NC(=O)c2csc3c2CCCC3)cc1	23% (active)
CN(C)c1ccc(-c2nnc(-c3cccnc3)o2)cc1	10.8% (active)
Cc1ccccc1C(=O)NC(=S)NC1CC1	0.72%
CN(CCc1ccccc1)c1ccc([N+](=O)[O-])cn1	2.43%
O=S1(=O)c2ccc(Br)cc2-n2nncc2CN1Cc1cccc(Cl)c1	6.32%
Cc1ccc2[nH]c(=O)c(CN(CC3COCCO3)C(=O)Nc3ccccc3C)cc2c1 (stereo not given)	-1.5%
Cc1ccc(COc2ccc(/C=N/NC(=O)CN3CCCCC3)cc2)cc1	10.7% (active)
CC(=O)c1ccc(Nc2nc(C(N)c3ccccc3)cs2)cc1 (stereo not given)	2.66%
COc1cccc(C(=O)Nc2nnc(S(=O)(=O)N3CCOCC3)s2)c1	3.2%
Nc1ccc(C(=O)Nc2ccccc2N)cc1	66.9% (active)
COc1cc(N/C=C2\CC(=O)NC(C)=C2C#N)cc(OC)c1OC	-2.99%
CCOC(=O)c1ccc(CS(=O)c2ccc(Cl)cc2)o1 (stereo not given)	-2.05%
COC(=O)[C@H](C(C)C)N(CCc1cn(Cc2ccccc2)nn1)S(=O)(=O)c1ccc(F)cc1Br	-2.66%
C=CCN=C1NC(c2cccc(C(F)(F)F)c2)C(C(=O)OC)=C(C)N1C (stereo not given)	1.38%
CNC(=S)N1N=C(c2ccccc2)CC1c1ccc(Br)cc1 (stereo not given)	-1.01%
Nc1c(C(=O)Nc2ccc3c(c2)OCCO3)nnn1Cc1ccccc1	11.1% (active)
CNc1cncc(-c2ccc(NS(C)(=O)=O)cc2)n1	20.8% (active)
COc1ccc(-c2cc(C3CCN(c4ncccc4[N+](=O)[O-])CC3)[nH]n2)cc1	-1.82%
N#CC1(Nc2ccc3c4c(cccc24)CC3)CCCCC1	-2.54%
CCC(C)(C)NC(=O)C(c1ccc(O)cc1)N(C(=O)Cn1nnc2ccccc21)c1ccc(NC(C)=O)cc1 (stereo not given)	-2.76%

Compound	activation
C=CCN1C(=O)[C@@H](CC(=O)NCC2CCCCC2)[C@]2(C(=O)OC)CCCCC=C12	2.02%
O=C(CNC(=O)c1ccccc1F)c1ccc(Br)cc1	11.4% (active)
CCCCNC(=O)C[C@H]1C(=O)N(Cc2ccc(OC)cc2)C2=CCCC[C@@]21C(=O)OCC	-2.38%
COc1ccc(C=C(C#N)C#N)c(CSc2ccccn2)c1	-4.02%
Clc1cccc2c1C1CC2CCN1Cc1ccccc1 (stereo not given)	0.38%
CCc1ccccc1S(=O)(=O)Cc1ccc(C(=O)NCCc2ccccc2)o1	-1.29%
COc1ccc(N2CCN(CCNS(=O)(=O)c3ccc(C(C)(C)C)cc3)CC2)cc1	0.34%
COc1cccc(N2CCN(CC(=O)N(C)Cc3ccc(F)cc3)CC2)c1	2.78%
Brc1ccc2nc(N3CCCC3)sc2c1	14.3% (active)
C[C@@H]1CN([C@H](C)CO)S(=O)(=O)c2ccc(C#C[C@@H](C)O)cc2O[C@@H]1CN(C)Cc1ccc(-c2ccccc2)cc1	2.28%
CCOC(=O)[C@]12CCCC=C1N(Cc1ccc(OC)cc1)C(=O)[C@@H]2CC(=O)NCc1cccs1	-4.41%
COc1ccc(C(=O)CSc2nnnn2C)c(OC)c1	1.57%
COc1cccc(CC(=O)N2CCN(C(=O)C(=O)c3cccc(C(F)(F)F)c3)CC2)c1	-0.52%
Clc1ccc(C(Cn2ccnc2)OCc2ccsc2Cl)c(Cl)c1 (stereo not given)	-0.6%
CC(=O)N1Cc2ccccc2CC1C(=O)O (stereo not given)	2.94%
Oc1ccccc1-c1cc(-c2ccc(Cl)cc2)n[nH]1	20.1% (active)
CCOc1cc(C(=O)N2CCc3cc(OC)c(OC)cc3C2)ccc1OC(F)F	-2.99%
Cc1ccc(Cn2cc(CN3[C@@H](C)COc4cc(Br)ccc4S3(=O)=O)nn2)cc1	-0.49%
CC(C)C(C#CC1CC1)N(Cc1ccc2c(c1)OCO2)C(N)=NC(=O)/C=C/c1cccc(C(F)(F)F)c1 (stereo not given)	0.47%
COc1ccccc1N(CC(=O)N/N=C(\C)c1ccccc1O)S(=O)(=O)c1ccc(C)cc1	-1.9%

Compound	activation
CC(c1ccccn1)N(CCN(C)C)C(=S)Nc1ccccc1F (stereo not given)	0.46%
COCc1cc(C)nc(SCC(=O)Nc2cccc(C)c2)c1C#N	0.86%
Cc1ccc(-c2csc(NCCc3nc4cc(Cl)c(Cl)cc4n3CCOCCO)n2)cc1	0.43%
Cc1nc2nc[nH]n2c(=O)c1C/C=C/c1ccccc1	-0.77%
O=[N+]([O-])c1ccc2c(c1)C(O)n1nc(-c3ccccc3)nc1S2 (stereo not given)	-1.58%
COc1cc(OC)cc(-c2nc(=S)n3ccsc3n2)c1	2.26%
CCc1ccc(NC(=O)Cn2nnc(C(=O)NCc3ccc4c(c3)OCO4)c2N)cc1	-0.22%
CC(=O)N1CCc2cc(S(=O)(=O)NCCC(=O)N3CCCC3)ccc21	0.07%
COc1ccc(Nc2ccc3ccccc3c2)cc1	18.4% (active)
O=C(CSc1nc2ccccc2n1Cc1ccccc1Cl)N/N=C\c1c[nH]c2ccccc12	0.95%
CC(C)(C)n1nc2c(c1NC(=O)c1ccc(S(=O)(=O)N3CCCC3)cc1)CS(=O)C2 (stereo not given)	-0.9%
COC(=O)C1=C(C)N(Cc2ccc(C(F)(F)F)cc2)C(=NCc2ccccc2)NC1c1ccccc1C(F)(F)F (stereo not given)	1.9%
Cn1c(NCc2cccnc2)nc2cc(-c3ccc(F)cc3)sc2c1=O	8.39%
Cc1cccc(NC(=S)NC(=O)c2ccc(Br)o2)c1	15.4% (active)
C=CCN1C(=O)[C@@H](CC(=O)N2CCN(C(=O)OCC)CC2)[C@]2(C(=O)OCC)CCCCC/C=C/12	-0.26%
CCOC(=O)c1sc(/N=C/Nc2nc(C)c(C(=O)OCC)s2)nc1C	0.82%
O=C1CN(C(=O)c2ccccc2F)C(c2ccc(F)cc2)c2cc(F)ccc2N1 (stereo not given)	-3.72%
COc1ccc(C2=Nc3cc(C)ccc3OC2)cc1	15.9% (active)
Cc1cccc(Nc2nc(-c3ccccc3)cs2)n1	18.8% (active)
CC(=NNC(N)=O)c1ccc(Cl)c(-n2cccc2)c1	1.64%
